# Data taken from PubChem BioAssay (NCI).
# The panel holds about 79,000 compounds, 15% with a hit somewhere; the sample as a whole holds those more often. Values without a mark were called inactive. Rule as the data show it: active = growth inhibition above about 70%; inactive = the rest.
# Test: NCI Yeast Anticancer Drug Screen. Data for the mlh1 rad18 strain (AID 175)
# Settings: S. cerevisiae mlh1 rad18 strain growth inhibition; at 50.0 µM; active compounds read high
# Summary of the method: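 Growth inhibition of the yeast strain was measured after compound exposure and expressed relative to vehicle-treated controls. The strain carries defined defects in DNA damage repair.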
row,Compound,growth inhibition
1,C[N+]1(C)CCOC(O)(c2ccccc2)C1 (stereo not given),-18.6%
2,O=C(CCc1n[nH]c(=S)o1)Nc1ccccc1,35.3%
3,COc1ccc(/C=C\c2cccc(Cl)c2)cc1,6.4%
4,N#CSCc1c(Cl)c(Cl)c(CSC#N)c(Cl)c1Cl,-12.4%
5,Nc1ncnc2c1ccn2C1OC2COP(=O)(O)OC2C1O (stereo not given),-15.1%
6,CCc1ccc(/C(C#N)=C/c2cccc3ccccc23)cc1,-5.25%
7,CCOC(=O)c1c(O)nc2sc3ccccc3n2c1=O,41.4%
8,COC(=O)C(CCc1ccc([N+](=O)[O-])cc1)(CCc1ccc([N+](=O)[O-])cc1)C(C)=O,28.6%
9,O=C(O)C1CSC2(CCCN(Cc3ccccc3)C2)N1 (stereo not given),5.2%
10,CC1OC(n2cc(Cl)c(=O)[nH]c2=O)C=C(OC(=O)c2ccccc2)C1=O (stereo not given),-28.9%
11,O=[N+]([O-])c1ccc(S(=O)(=O)c2ccc(NCN3CCCCC3)cc2)cc1,17.6%
12,O=[N+]([O-])C1C2C=CC(C2)[C@H]1c1ccco1 (stereo not given in full),-4.95%
13,Cc1cc(N(CCC#N)CCC#N)ccc1/C=C1N=C(/C=C\c2ccccc2)N(c2ccc(C(=O)O)cc2)C\1=O,-26.1%
14,COc1cc(OC)c(NC(N)=O)cc1Cl,-15.8%
15,CN(C)CCOc1ccccn1,0.3%
16,COC(=O)NN=C1C(C)(C)C(=O)C1(C)C,-20.1%
17,CCC1OC(=O)CC(O)C(C)C(OC2OC(C)CC(N(C)C)C2O)C(CC=O)CC(C)C(=O)/C=C/C2(C)OC2C1C (stereo not given),1.8%
18,COc1ccc(S(=O)c2coc3ccccc3c2=O)cc1 (stereo not given),20.9%
19,O=C(O)c1cccc(S(=O)(=O)NCCO)c1,8.5%
20,CC1C=CCCC1COC(=O)C(=O)OCC1CC=CCC1C (stereo not given),19.9%

row,Compound,growth inhibition
1,CCCCC(=O)Nc1ccc(Cl)cc1,11.7%
2,CC(=O)CC1CCCC1,17.9%
3,CCN(c1ccccc1)c1nsc(Cl)n1,-16%
4,c1ccc(CSCCc2ccncc2)cc1,20.2%
5,C[n+]1ccsn1,-10.4%
6,CC(C)CC(C)(CC(C)C)C(=O)O,11.8%
7,CN(C)c1ccccc1CC(=O)Nc1ccccc1,3.1%
8,CC(C)(C)OC(=O)CN1C(=O)CCC1=O,-5.15%
9,CCN(CC)C(=O)C1(C)NS(=O)(=O)c2ccccc2C1=O (stereo not given),-9.45%
10,CC(=O)CC(C)(C)NNC(N)=S,22.2%
11,C/C=C/C1N(C)CCCN1C,8.55%
12,COc1ccc(N2C(=O)C3c4[nH]c5ccccc5c4C4CCCCCCC4C3C2=O)cc1 (stereo not given),28.6%
13,CC(C)C1N=C(N)N=C(N)N1c1ccc(Cl)c(Cl)c1 (stereo not given),6.6%
14,CC(NC(=O)c1ccc(C(C[N+](=O)[O-])SCCC(=O)O)cc1)C(=O)O (stereo not given),1.2%
15,Ic1ccccn1,-1.2%
16,COc1cc2nc(C)oc(=O)c2cc1OC,0.85%
17,N#CC1(C#N)CC1(C#N)C#N,15.2%
18,Cc1cc(N=Cc2c(CO)cnc(C)c2O)c(N=Cc2c(CO)cnc(C)c2O)cc1C.[Zn],0.9%
19,Cn1nc2c(c1-c1cccnc1)CCCc1ccccc1-2,28.9%
20,COC(=O)C(C(=O)C(=O)Nc1ccc([N+](=O)[O-])cc1)c1nc2ccc([N+](=O)[O-])cc2[nH]c1=O (stereo not given),8.75%
